Consider 17 compounds from PubChem BioAssay (NCATS).

Assay [1] is described as follows: qHTS of pediatric cancer cell lines to identify multiple opportunities for drug repurposing: Primary screen for Saos-2 cells (AID 1347097). Also: nearly all actives have a fitted effect of over 40% in size. Also: potency is read from the fitted curve at half-maximal effect. An outline of the steps:
(§1)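 Cells seeded at 500-1,000 cells/well in growth media, rested 5 hours at 37 degrees C, 5% CO2, then dosed; MIPE compounds at 11-point (from 0.78 nM) and NPC at 8-point (from 0.59 nM) final concentrations. Viability by CellTiter-Glo luminescence after 48 hours.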

Assay [2] is described as follows: qHTS of pediatric cancer cell lines to identify multiple opportunities for drug repurposing: Primary screen for SK-N-SH cells (AID 1347098).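 Also: DMSO served as neutral control and bortezomib at 2.3 µM as positive control; nearly all actives have a fitted effect of over 65% in size.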 Put shortly:
(§2)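 Cells (500-1,000/well) rested 5 h, then received compounds for 48 h; metabolically active cells were measured by CellTiter-Glo luminescence. Final concentrations spanned up to 46 µM (MIPE, 11-point) or 0.59 nM-46 µM (NPC, 8-point) in primary screens, 11-point in follow-ups.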
For orientation: In qHTS, concentration-response curves come from the screen itself.

The nature of assay [3]: qHTS of pediatric cancer cell lines to identify multiple opportunities for drug repurposing: Primary screen for NB1643 cells (AID 1347099). Also: nearly all actives have a fitted effect of over 50% in size. Put shortly:
as §1

A short description of assay [4]: qHTS of pediatric cancer cell lines to identify multiple opportunities for drug repurposing: Primary screen for LAN-5 cells (AID 1347100). An outline of the steps:
as §2

A short description of assay [5]: qHTS of pediatric cancer cell lines to identify multiple opportunities for drug repurposing: Primary screen for BT-12 cells (AID 1347101). Also: nearly all actives have a fitted effect of over 25% in size. Put shortly: as §2
The nature of assay [6]: qHTS of pediatric cancer cell lines to identify multiple opportunities for drug repurposing: Primary screen for Rh18 cells (AID 1347102). Also: nearly all actives have a fitted effect of over 65% in size. An outline of the steps:
as §2

Assay [7] is described as follows: qHTS of pediatric cancer cell lines to identify multiple opportunities for drug repurposing: Primary screen for OHS-50 cells (AID 1347103). Also: nearly all actives have a fitted effect of over 40% in size. Also: potency is read from the fitted curve at half-maximal effect. Put shortly: as §2
A short description of assay [8]: qHTS of pediatric cancer cell lines to identify multiple opportunities for drug repurposing: Primary screen for RD cells (AID 1347104). Also: nearly all actives have a fitted effect of over 55% in size. Put shortly:
as §1

Assay [9] can be described thus: qHTS of pediatric cancer cell lines to identify multiple opportunities for drug repurposing: Primary screen for MG 63 (6-TG R) cells (AID 1347105). Also: nearly all actives have a fitted effect of over 50% in size. Put shortly: as §1
The nature of assay [10]: qHTS of pediatric cancer cell lines to identify multiple opportunities for drug repurposing: Primary screen for control Hh wild type fibroblast cells (AID 1347106).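 Also: series mostly up to about 46 µM; a drop in luminescence marks cytotoxicity and a rise apparent proliferation; nearly all actives have a fitted effect of over 55% in size.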 An outline of the steps:
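Viability after 48 h compound treatment at 37C, 500-1,000 cells/well, read as ATP luminescence with CellTiter-Glo. Primary screens used 11-point (MIPE, 0.78 nM-46 µM) or 8-point (NPC, 0.59 nM-46 µM) final concentrations; follow-up screens used 11-point dilutions.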

A short description of assay [11]: qHTS of pediatric cancer cell lines to identify multiple opportunities for drug repurposing: Primary screen for Rh30 cells (AID 1347107). Also: series mostly up to about 46 µM; nearly all actives have a fitted effect of over 75% in size. Put shortly: as §2
The nature of assay [12]: qHTS of pediatric cancer cell lines to identify multiple opportunities for drug repurposing: Primary screen for Rh41 cells (AID 1347108).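 Also: series mostly up to about 46 µM; luminescence drop marks cytotoxic hits; nearly all actives have a fitted effect of over 70% in size.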 An outline of the steps:
as §1

The nature of assay [13]: qHTS of pediatric cancer cell lines to identify multiple opportunities for drug repurposing: Confirmatory screen for A673 cells (AID 1347110).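 Also: cells exposed to compound for 48 h before the viability read; nearly all actives have a fitted effect of over 65% in size.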 Also: potency is read from the fitted curve at half-maximal effect. An outline of the steps:
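Cells plated at 500-1,000/well were treated five hours later with multi-point dilutions up to 46 µM final. After two days, CellTiter-Glo was added and luminescence read.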

Assay [14] is described as follows: qHTS of pediatric cancer cell lines to identify multiple opportunities for drug repurposing: Confirmatory screen for DAOY cells (AID 1347114). Also: nearly all actives have a fitted effect of over 65% in size. An outline of the steps: (§3)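 Viability measured as metabolically active cells via CellTiter-Glo luminescence following 48 hours of compound exposure, 11-point dilutions in confirmatory testing. 500-1,000 cells/well plated 5 hours before dosing; controls were DMSO and 2.3 µM bortezomib.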

Assay [15] is described as follows: qHTS of pediatric cancer cell lines to identify multiple opportunities for drug repurposing: Confirmatory screen for SK-N-MC cells (AID 1347111).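 Also: cells exposed to compound for 48 h before the readout; nearly all actives have a fitted effect of over 70% in size.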 Also: potency is read from the fitted curve at half-maximal effect. Put shortly: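 Seed 500-1,000 cells/well; rest 5 h at 37 degrees C. Pin-transfer compounds, 11-point titration. Incubate 48 h. Add CellTiter-Glo, 15 min RT, read luminescence.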
A short description of assay [16]: qHTS of pediatric cancer cell lines to identify multiple opportunities for drug repurposing: Confirmatory screen for LAN-5 cells (AID 1347113). Also: nearly all actives have a fitted effect of over 65% in size. An outline of the steps: as §2
Assay [17] is described as follows: qHTS of pediatric cancer cell lines to identify multiple opportunities for drug repurposing: Confirmatory screen for NB-EBc1 cells (AID 1347115).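 Also: cells exposed to compound for 48 h before the viability read; nearly all actives have a fitted effect of over 45% in size.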 Put shortly:
as §2

The nature of assay [18]: qHTS of pediatric cancer cell lines to identify multiple opportunities for drug repurposing: Confirmatory screen for SJ-GBM2 cells (AID 1347116). Also: nearly all actives have a fitted effect of over 60% in size. An outline of the steps: as §3
Assay [19] in a line: qHTS of pediatric cancer cell lines to identify multiple opportunities for drug repurposing: Confirmatory screen for BT-37 cells (AID 1347117). Also: nearly all actives have a fitted effect of over 55% in size. An outline of the steps:
as §2

Assay [20] in a line: qHTS of pediatric cancer cell lines to identify multiple opportunities for drug repurposing: Confirmatory screen for MG 63 (6-TG R) cells (AID 1347119). Also: nearly all actives have a fitted effect of over 55% in size. An outline of the steps:
as §2

Results filed as inconclusive are left out. A number with no mark means an inactive call. Activity calls are given as the source filed them. Calls follow the shape of the dose curve; as a rule, active = well fitted curve in the direction sought with a large enough effect; inconclusive = small, poorly fitted or top-dose-only effect, or another doubt; inactive = no such curve, though single readings can be large; an effect the other way counts as inactive or inconclusive.

Regarding `COc1cc(OC)cc(OC)c1`, the Potency result in [1], in [2], in [3], in assay [4], in assay [5] and in [6] was “inactive” each time. In addition, the Potency entry in assay [7], in assay [8], in [9], in [10], in assay [11] and in [12] was “inactive” throughout.
For `O=C(OCC(O)CO)c1ccccc1Nc1ccnc2cc(Cl)ccc12` (configuration not stated), the Potency in assay [1] is 23.7 µM (active). Moreover, the Potency result in assay [2], in assay [3], in assay [4], in assay [5], in assay [6] and in assay [8] was “inactive” in each case. Moreover, the Potency entry in assay [9] and in assay [10] was “inactive” each time.
As to `C[C@@H]1C[C@H]2[C@@H]3C[C@H](F)C4=CC(=O)C(Cl)=C[C@]4(C)[C@@]3(F)[C@@H](O)C[C@]2(C)[C@@]1(O)C(=O)CO`, the Potency entry in [1], in [2], in assay [3], in [4], in assay [5] and in assay [6] was “inactive” throughout. Also, the Potency entry in assay [7], in assay [8], in assay [9], in assay [10], in assay [12] and in assay [13] was “inactive” in each case. The Potency entry in [14] is “inactive”.
As for `CCCCc1nc(Cl)c(CO)n1Cc1ccc(-c2ccccc2-c2nn[nH]n2)cc1`, the Potency entry in [1], in assay [2], in [3], in assay [4], in [5] and in assay [6] was “inactive” throughout. Further, the Potency result in assay [7], in assay [8], in [10], in [11] and in [12] was “inactive” throughout.
Consider `CCC(C(=O)OCCN(CC)CC)c1ccccc1` (configuration not stated), for which the Potency entry in assay [1], in assay [2], in assay [3], in [4], in assay [5] and in assay [6] was “inactive” throughout. For the same compound, the Potency result in [7], in [8], in [9], in assay [10], in assay [11] and in [12] was “inactive” each time. In addition, the Potency entry in assay [16], in assay [14], in assay [17], in assay [18], in assay [19] and in assay [20] was “inactive” throughout. Moreover, the Potency in assay [15] is 13.1 µM (active).
For the compound `NCCc1ccn[nH]1`, the Potency result in assay [1], in assay [2], in [3], in assay [4], in assay [5] and in [6] was “inactive” in each case. Moreover, the Potency result in [7], in assay [8], in assay [9], in assay [10] and in assay [12] was “inactive” throughout.
Turning to `CCCN1CCCC[C@H]1C(=O)Nc1c(C)cccc1C`, the Potency result in assay [1], in assay [2], in assay [3], in assay [4], in assay [5] and in [6] was “inactive” each time. Moreover, the Potency result in [7], in [8], in assay [10], in assay [11] and in [12] was “inactive” in each case.
`CC(C)(Oc1ccc(Cl)cc1)C(=O)O`: the Potency entry in assay [1], in assay [2], in assay [3], in [4], in assay [5] and in assay [6] was “inactive” throughout. For the same compound, the Potency entry in assay [7], in assay [8], in [9], in assay [10] and in assay [12] was “inactive” each time.
As to `C#C[C@]1(O)CC[C@H]2[C@@H]3CCC4=CC(=O)CC[C@@H]4[C@H]3CC[C@@]21C`, the Potency entry in assay [1], in [2], in assay [3], in assay [4], in [5] and in assay [6] was “inactive” each time. Also, the Potency entry in assay [7], in assay [8], in assay [10], in [11] and in [12] was “inactive” in each case.
As for `O=C1OC2(c3ccc(O)cc3Oc3cc(O)ccc32)c2ccccc21`, the Potency entry in assay [1], in assay [2], in assay [3], in assay [4], in assay [5] and in assay [6] was “inactive” in each case. Also, the Potency result in [7], in assay [8], in assay [10] and in assay [12] was “inactive” throughout.
As for `CC1(C)O[C@@H]2C[C@H]3[C@@H]4C[C@H](F)C5=CC(=O)CC[C@]5(C)[C@H]4[C@@H](O)C[C@]3(C)[C@]2(C(=O)CO)O1`, the Potency result in assay [1], in [2], in assay [3], in assay [4], in [5] and in assay [6] was “inactive” throughout. Also, the Potency entry in assay [7], in assay [8], in assay [9], in assay [10], in assay [11] and in assay [12] was “inactive” each time. The Potency entry in assay [13], in assay [16], in assay [14], in assay [17], in [18] and in [19] was “inactive” throughout. Moreover, the Potency entry in [20] is “inactive”.
On to `C[C@H]1C[C@H]2[C@@H]3CCC4=CC(=O)C=C[C@]4(C)[C@@]3(Cl)[C@@H](O)C[C@]2(C)[C@@]1(O)C(=O)CO`, for which the Potency result in assay [1], in assay [2], in assay [3], in assay [4], in assay [5] and in assay [6] was “inactive” each time. In addition, the Potency entry in assay [8], in [10], in [11], in [12], in [15] and in assay [16] was “inactive” in each case. Moreover, the Potency result in [14], in assay [17], in [18], in [19] and in [20] was “inactive” in each case. Moreover, the values for the Potency in assay [7] and in [13] were 24.6 µM (active) and 18.5 µM (active), respectively.
On to `O=C1c2ccccc2C(=O)C1c1ccccc1`, for which the Potency result in assay [1], in [2], in assay [3], in assay [4], in [5] and in assay [6] was “inactive” throughout. Further, the Potency entry in assay [8], in assay [9], in assay [10], in assay [11] and in assay [12] was “inactive” each time.
Consider `Cc1c(C(C)C)c(=O)n(-c2ccccc2)n1C`, for which the Potency entry in assay [1], in [2], in [3], in assay [4], in assay [5] and in assay [6] was “inactive” throughout. The Potency entry in assay [7], in assay [8], in assay [9], in assay [10], in assay [11] and in assay [12] was “inactive” throughout.
For `CCCCCCCCCCCCCCNCCO`, the Potency entry in assay [1], in [2], in assay [3], in assay [4], in assay [5] and in [6] was “inactive” in each case. Further, the Potency result in [8], in assay [9], in assay [10], in assay [11] and in assay [12] was “inactive” in each case.
As for `Nc1ccc(C(=O)O)cc1`, the Potency entry in assay [1], in assay [2], in assay [3], in [4], in assay [5] and in [6] was “inactive” throughout. Moreover, the Potency result in assay [7], in [8], in [10], in assay [11] and in assay [12] was “inactive” in each case.
For `CCN(CC)CCNC(=O)COc1ccc(Cl)cc1`, the Potency entry in [1], in [2], in assay [3], in assay [4], in assay [5] and in assay [6] was “inactive” throughout. Moreover, the Potency entry in assay [7], in [8], in assay [9], in assay [10] and in [12] was “inactive” each time.
